In all, about 1,800 compounds went through this assay and about 860 (48%) were called active. So high a share suggests a set chosen from earlier hits. These entries were drawn from the full list. A number with no mark means an inactive call. Rule as the data show it: active = inhibition above about 17%; inactive = the rest.

The nature of this assay: CHO-K1 parental line HTRF response – cell-based, counter-screen for OX1R antagonist project (AID 493232).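 Also: 0% = agonist challenge with vehicle and 100% = vehicle alone without agonist.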 To be noted: parental CHO-K1 cells, HTRF counterscreen; at 6.6 µM; hits give high values.
Turning to `O=C(/C=C/c1ccco1)Nc1cccc(-c2nc3ccccc3[nH]2)c1`, the inhibition was 20.4% (active).
With `Cc1ccc([C@@H]2CC=C(C(=O)O)[C@H](c3cccc(Cl)c3)N2S(=O)(=O)c2ccc(C)cc2)cc1`, the inhibition was 4.59%.
Consider `CC(=O)c1cccc(NC(=O)C2CCCN2S(=O)(=O)c2cccc3nsnc23)c1` (centres undefined), for which the inhibition is 33% (active).
On to `COc1ccc(CCn2c(NCCCN3CCOCC3)nc3c2c(=O)[nH]c(=O)n3C)cc1`, for which the inhibition is -0.46%.
In the case of `Cc1cc(-c2ccc(C)c(S(=O)(=O)NC(C)Cc3ccco3)c2)on1` (centres undefined) it was -2.9%.
`Cc1oc2c(c1C(=O)N1CCOCC1)C(=O)c1ccccc1C2=O`: the inhibition is 104% (active).
In the case of `Cc1ccc(Nc2nc(CSc3nnnn3-c3ccccc3)cc(=O)[nH]2)cc1` it was 1.23%; in that of `O=C(NCc1ccco1)C1CCCN(S(=O)(=O)c2cccc3nonc23)C1` (centres undefined), 19.7% (active).
With `CCn1c(O)c(N=NC2=NC(=O)CS2)c2cc(C)ccc21`, the inhibition is 21.8% (active).
Regarding `COc1ccc(CCNC(=O)/C(C#N)=C2\N=C(NC(=O)c3cccs3)c3ccccc32)cc1`, the inhibition was 24% (active).
For `COc1cc(OC)c(NC(=O)c2ccc(Br)o2)cc1Cl`, the inhibition is 8.45%.
The figure for `O=C(Nc1nnc(-c2ccccc2)o1)c1cc(-c2cccs2)nc2ccccc12` is -1.4%; for `COc1cccc(N=c2oc3c(C)ncc(CO)c3cc2C(N)=O)c1` it is 51.5% (active); for `CC(C)(C)NC(=O)Cn1cnc2cc([N+](=O)[O-])ccc2c1=O` it is 73.7% (active).
Take `Cc1ccccc1S(=O)(=O)N1[C@@H](c2cccc(Cl)c2)C(C(=O)O)=CC[C@H]1c1ccc(Cl)cc1`: the inhibition was 12.8%.
`O=C(Nc1ccccc1Cl)/C(Cl)=C(\Cl)S(=O)c1ccccc1` (centres undefined): the inhibition is -27.6%.
Take `N#CC(=C1SC=CS1)c1nc(-c2ccccc2)cs1`: the inhibition is 14.8%.
For `COc1ccc(S(=O)(=O)NC(C)c2ccccc2)cc1C(=O)N1CCCCC1` (centres undefined), the inhibition was -4.56%.
Turning to `Cc1cc(C)cc(NC(=O)C2CCCN2S(=O)(=O)c2cccc3cccnc23)c1` (centres undefined), the inhibition is -5.63%.
The figure for `CC(C)(C)NC(=O)CN(C(=O)c1csnn1)c1ccccc1-c1ccccc1` is 1.93%; for `Nc1[nH][nH]c(=O)c1N=Nc1ccc2c(c1)OCO2` it is 52.9% (active); for `CC(C)CC[n+]1ccn(C2=C([O-])c3ccccc3C(=O)/C2=N\S(=O)(=O)c2ccccc2)c1` it is 100% (active).
Consider `COc1ccc2sc(-c3ccc(N(C)C)cc3)c(C#CCO)c2c1`, for which the inhibition was 14.2%.
`CCOc1cc(/C=C(\C#N)c2nc(-c3cccs3)c(NC(C)=O)s2)ccc1O`: the inhibition is 2.21%.
With `O=C(Cc1ccccc1)N1CCN(S(=O)(=O)c2ccc([N+](=O)[O-])cc2)CC1`, the inhibition was 28.9% (active).
`N#Cc1nc(-c2cccc3ccccc23)oc1N`: the inhibition is -17.8%.
Regarding `Cn1c(N)c(C(=O)COC(=O)c2ccc3ccccc3c2)c(=O)n(C)c1=O`, the inhibition is 9.11%.
The figure for `CC(=O)Nc1ccc(Nc2c([N+](=O)[O-])cc(S(C)(=O)=O)cc2[N+](=O)[O-])cc1` is 71% (active); for `Nc1nc(COC(=O)CCC(=O)c2ccc(Cl)cc2)nc(Nc2ccccc2)n1` it is -0.94%; for `O=C(Nc1cccc2cccnc12)c1cccc(N2C(=O)CCC2=O)c1` it is 8.23%.
Consider `COc1cccc(C(=O)NC(=O)Nc2nc(C)cc(C(F)(F)F)n2)c1`, for which the inhibition was 0.24%.
In the case of `Cc1ccc2c(c1)nnc1nnc(SCC(=O)O)n12`, the inhibition was 113% (active).
On to `COCCNC(=O)Nc1ccc2nc(-c3ccco3)c(-c3ccco3)nc2c1`, for which the inhibition was 48.3% (active).
`CCn1c(C)nc2c1C(=O)c1ccccc1C2=O`: the inhibition was 97.1% (active).
In the case of `CC(NC(=O)c1cccc2ccccc12)c1ccc2c(c1)CCCC2` (centres undefined) it was 9.37%; in that of `O=C(N/N=C/c1sc(N2CCCCC2)nc1-c1cccs1)c1cccnc1`, 6.55%; in that of `CN(C(=O)CSc1nnc(-c2n[nH]c3ccccc23)o1)c1ccccc1`, -4.39%.
Regarding `COC(=O)CNC(=O)c1ccc2c(c1)S(=O)(=O)c1ccccc1C2=O`, the inhibition is 70.6% (active).
In the case of `O=C(NC(Cc1c[nH]c2ccccc12)C(=O)N/N=C/c1ccc(Br)cc1)c1cccs1` (centres undefined) it was 3.77%; in that of `O=C(O)CCC(=O)Nc1nc2ccc([N+](=O)[O-])cc2s1`, 47.7% (active).
As for `COC(=O)N/N=C/c1c[n+]([O-])c2ccccc2[n+]1[O-]`, the inhibition was 97.3% (active).
On to `O=C(c1ccncc1)c1ccc([N+](=O)[O-])cc1`, for which the inhibition was 68.8% (active).
For the compound `C/C(N)=C(/C#N)C(=O)COC(=O)c1cc(-c2ccc(C)cc2)nc2ccccc12`, the inhibition is 6.3%.
In the case of `COc1cc(C(=S)N2CCOCC2)cc(OC)c1OC(=O)c1ccc([N+](=O)[O-])cc1[N+](=O)[O-]` it was 8.29%; in that of `COc1ccc2oc(=O)c(C(=O)NCc3ccccn3)cc2c1`, 47.5% (active).
With `N#C/C(=C1\CCCN1)c1nc(-c2ccccc2)cs1`, the inhibition was 10.3%.
For `Cc1c(/C=N\NC(=O)c2cc3ccccc3o2)c2ccccc2n1C`, the inhibition is 12.8%.
`O=C(N/N=C/c1c(Cl)[nH]c2ccccc12)c1sc2ccccc2c1Cl`: the inhibition is 16%.
Regarding `COc1cccc(/C=N/NC(=O)c2[nH]nc3c2CCc2ccccc2-3)c1O`, the inhibition was -15.5%.
The figure for `Cn1cnnc1Sc1ccc(S(C)(=O)=O)cc1[N+](=O)[O-]` is 50.5% (active); for `O=C(Oc1ccccc1C(=S)N1CCCCC1)c1cc([N+](=O)[O-])cc([N+](=O)[O-])c1` it is 56.2% (active); for `Cc1cc(C(=O)NC2CCCc3c2cnn3-c2cccc(C)c2C)c(C)o1` (centres undefined) it is 9.36%.
As for `Cc1cccc(NS(=O)(=O)c2cccc(C(=O)NNC(=O)c3ccccc3O)c2)c1`, the inhibition is 4.72%.
The figure for `CCn1c(=N)c(C(=O)NCCCOC)cc2c(=O)n3cccc(C)c3nc21` is 83.9% (active); for `Cc1cc(=O)oc(C)c1C(=O)NCCN(C)Cc1ccccc1` it is 4.29%.
The figure for `CN1CCN(/N=C/c2ccc(-c3ccc([N+](=O)[O-])cc3)o2)CC1` is 34% (active); for `CC(=O)Oc1ccc(C(C)=O)c2c1OCCO2` it is 0.1%.
Regarding `CCn1c(SCC(=O)c2ccc3ccccc3c2)nnc1-c1cccs1`, the inhibition is 7.75%.
Consider `NS(=O)(=O)c1ccc(CCNC(=O)c2ccc([N+](=O)[O-])cc2[N+](=O)[O-])cc1`, for which the inhibition was 76.4% (active).

As a reminder, the inhibition is the relative decrease from the control value, in per cent.

The record behind these values is PubChem BioAssay AID493232 (The Scripps Research Institute Molecular Screening Center, 2011).
